Screens deposited in PubChem BioAssay by National Center for Advancing Translational Sciences (NCATS).
KB-V1 MDR tox = kills drug-selected multidrug resistant KB-V1 cells; KB-V1 MDR cells viability, CellTiter-Glo, 72 h; Potency, µM (highest dose often 46.1 µM), usual class: cytotoxic; 3.4% of 400,000 active; also: nearly all actives have a fitted effect of over 60% in size
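qHTS viability screen in drug-selected KB-V1 MDR cells: 72 h compound treatment at 37 degrees C, ATP luminescence end point.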
HT1080-NT tox = kills 2HG-producing HT-1080-NT fibrosarcoma cells; Potency, µM (top dose mostly 46.1 µM), for the others: at the highest dose activity, negative = less viability, most hits filed as cytotoxic; HT-1080-NT fibrosarcoma viability, CellTiter-Glo ATP luminescence, 48 h; 1.6% of 360,000 active; AID 686970;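 also: NT is the 2HG producing partner of a matched IDH1 knockdown line; 0% = DMSO-treated cells and -100% = media-only wells without cells; nearly all actives have a fitted effect of over 55% in size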
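Toxicity toward the 2HG-producing NT line was scored as %Activity, normalised to DMSO and no-cell wells, from CellTiter-Glo luminescence after 48 hours' treatment.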
HT1080 IDH1KD tx = toxicity to HT-1080 IDH1 knockdown cells (counter line). HT-1080 IDH1 knockdown viability, ATP luminescence, 48 h. Potency, µM (top dose mostly 46.1 µM), for the others: at the top dose activity, negative = toxicity, most hits filed as cytotoxic. 2% of 360,000 active;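 also: 0% = DMSO wells and -100% = cell-free medium wells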
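Knockdown cells (IDH1KD HT-1080) received compounds 2 h after plating at 750 cells/well and were kept 48 h at 37 °C in 5% FBS RPMI. A CellTiter-Glo luminescence read gave % activity for curve fitting.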
DT40 TDP1 CPT = DT40-hTDP1 cell growth loss with CPT | 12% of 420,000 active | chicken DT40 Tdp1-/-;hTDP1 cells + 20 nM CPT, ATP luminescence, 48 h | AID 686979 | Potency, µM (top dose mostly 46.2 µM), for the others: top-dose activity change, negative = growth inhibition, actives largely listed as inhibitors; also: nearly all actives have a fitted effect of over 55% in size
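Chicken DT40 Tdp1-/- cells complemented with human TDP1, 400 cells/well, exposed to compounds plus 20 nM camptothecin for at least 48 h at 37 C; viability read as ATP content by CellTiter-Glo luminescence.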
KB-3-1 cytotox = kills parental KB-3-1 adenocarcinoma cells; KB-3-1 viability, CellTiter-Glo ATP luminescence, 72 h; 1.4% of 400,000 active; Potency, µM (series often up to 46.1 µM), actives largely listed as cytotoxic; also: nearly all actives have a fitted effect of over 60% in size
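72 h, 37 °C compound treatment of KB-3-1 parental cells; CellTiter-Glo added, 10 min, luminescence read. Data corrected against DMSO-only plates and normalized before curve fitting.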
DT40 TDP1 no CPT = qHTS for Inhibitors of human tyrosyl-DNA phosphodiesterase 1 (TDP1): qHTS in cells in absence of CPT; Potency, µM (top dose mostly 46.2 µM), inactives show top-dose activity change, negative = growth inhibition, hits mostly inhibitors; DT40 Tdp1-/- hTDP1 cells, no CPT, ATP luminescence, 48 h; 15% of 420,000 active; AID 686978, 2013; also: nearly all actives have a fitted effect of over 55% in size
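DT40 Tdp1-/-;hTDP1 cells, no CPT (DMSO vehicle only), 400 cells/well; compounds pin-transferred; ≥48 hr, 37 °C; CellTiter-Glo 30 min RT dark, luminescence read.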
* = called active by the depositor; i = inactive; ? = inconclusive; . = not tested or not shown. Sampled rows, rich in hits. Any-hit rate of the full collection: about 19%. Calls follow the shape of the dose curve; as a rule, active = well fitted curve in the direction sought with a large enough effect; inconclusive = small, poorly fitted or top-dose-only effect, or another doubt; inactive = no such curve, though single readings can be large; an effect the other way counts as inactive or inconclusive. Unless noted, % is scaled to controls: 0 for no effect and ±100 for the full control effect; potency is read from the fitted curve at half-maximal effect.

SMILES | KB-V1 MDR tox | HT1080-NT tox | HT1080 IDH1KD tx | DT40 TDP1 CPT | KB-3-1 cytotox | DT40 TDP1 no CPT
CCOC(=O)c1c(CN2CCN(C)CC2)oc2ccc(OC)cc12 | i | 7.3% | 1.1% | -1.2% | i | -4.6%
O=S(=O)(O)c1ccc2c(c1)C(C(Cl)(Cl)Cl)OC(C(Cl)(Cl)Cl)O2 (stereo unspecified) | i | -9.6% | -5.1% | 15.0% | i | 4.0%
COc1ccccc1NC(=O)N1CCN(c2ccc3nncn3n2)CC1 | i | 9.0% | 8.4% | -4.4% | i | -4.2%
O=C(C1CCN(c2ncnc3c2nc2n3CCCCC2)CC1)N1CCN(c2ccc(Cl)cc2)CC1 | . | . | . | 10.4% | . | -2.2%
CN(Cc1ccco1)c1ncnc2ccc(-c3ccccc3C(F)(F)F)cc12 | . | . | . | ? | . | 23.1µM*
O=C(COC(=O)/C=C/c1ccc2ccccc2n1)NNC(=O)c1ccccc1 | i | -8.2% | -7.7% | ? | i | 25.9µM*
CN(C)c1ccc(-c2noc(C3CCN(S(=O)(=O)c4cccc(Cl)c4)CC3)n2)cc1 | 6.51µM* | 5.8% | -2.4% | ? | 16.4µM* | ?
CC(=O)c1c(C)[nH]c(C(=O)CSc2ncnc3sc(-c4ccccc4)cc23)c1C | 7.31µM* | -0.2% | ? | 9.2µM* | i | ?
COC1(OC)C(/C=C/c2ccc(Cl)cc2)C(C#N)(C#N)C1(OC)OC (stereo unspecified) | ? | -23.3% | 20.6µM* | 8.2µM* | ? | 8.2µM*
O=C(NCc1ccc(F)cc1)C1CCN(S(=O)(=O)c2ccc(Cl)cc2)CC1 | i | -9.8% | -5.1% | 2.8% | i | ?
CC(=O)C1=C(O)C(=O)N(c2ccccn2)C1c1ccccc1[N+](=O)[O-] (stereo unspecified) | i | 10.5% | 1.2% | ? | i | 16.4µM*
CSc1ccc(CN(C)Cc2nc3cc(C(F)(F)F)ccc3c(=O)[nH]2)cc1 | 23.1µM* | -1.1% | -1.5% | ? | i | ?
Cc1sc2ncnc(SCC(=O)NC3CC3)c2c1C | 20.6µM* | -0.6% | -2.1% | -8.8% | i | 3.3%
CN(CCOc1ccccc1)C(=O)CCc1c[nH]c2ccccc12 | i | -8.5% | -19.8% | -25.4% | i | ?
COC(=O)C1=C(C)N(c2ccc(OC)cc2)C(C)=C(C(=O)OC)C1c1ccc(OC)cc1 | i | -1.5% | -16.0% | 8.2µM* | i | 16.4µM*
COc1ccc(CCNC(=O)C(=O)NCC(c2ccc3c(c2)OCO3)N2CCOCC2)cc1 (stereo unspecified) | i | . | . | ? | i | ?
CCOc1ccc(NC(=O)CSc2ncc3c(n2)-c2ccccc2N(C)S3(=O)=O)cc1 | i | . | . | 0.0% | i | 6.4%
Cc1ccc(Cl)cc1NC(=O)CON=C(N)c1ccccc1 | i | -5.8% | -1.5% | -19.3% | i | -14.6%
CCc1ccccc1NC(=O)Cn1nc(C(F)(F)F)c2c1CCC2 | i | 2.0% | 5.2% | 7.6% | i | ?
CC1CCC(NC(=O)CN(C)CC(=O)Nc2ccc(F)cc2)CC1 (stereo unspecified) | 23.1µM* | -0.1% | -1.1% | -18.3% | i | -13.7%
Cc1ccc(OCC(=O)NNC(=O)C(C)Sc2ncnc3sc(C)c(C)c23)cc1 (stereo unspecified) | i | -1.2% | 3.1% | 1.1% | i | -18.8%
Cc1ccc(NC(=O)CN2CCCN(Cc3cc(C)ccc3C)S2(=O)=O)c(Cl)c1 | i | . | . | 18.4µM* | i | ?
COc1cc2[nH]c(=O)n(CCCCCC(=O)NCCc3ccccc3)c(=O)c2cc1OC | i | . | . | -16.4% | i | -13.9%
CN(C)c1ccc(-c2cc([C@H]3[C@@H]4C=CCC[C@@]4(C)C(=O)N3Cc3ccccc3)ccc2F)cc1 | i | -16.0% | -18.4% | ? | ? | 23.1µM*
O=C(Nc1nc2ccccc2s1)c1cccc(S(=O)(=O)N2CCc3ccccc32)c1 | ? | ? | -24.9% | -23.5% | ? | 10.3µM*
SMILES | KB-V1 MDR tox | HT1080-NT tox | HT1080 IDH1KD tx | DT40 TDP1 CPT | KB-3-1 cytotox | DT40 TDP1 no CPT
O=c1c2ccccc2sc2c(CO)ccc(NCCN3CCCCC3)c12 | 16.4µM* | -28.2% | ? | 0.411µM* | ? | 0.92µM*
COc1ccccc1OCC(=O)N1CCCC(Nc2ccc(C)c(C)c2)C1 (stereo unspecified) | . | -11.9% | -13.5% | ? | . | -16.4%
COc1ccc(S(=O)(=O)Nc2cc3c(cc2N2CCOCC2)n(C)c(=O)n3C)cc1 | i | . | . | ? | i | ?
Cc1ccc(NC(=O)C(=O)NCC(c2cccnc2)N2CCc3ccccc3C2)cc1 (stereo unspecified) | i | . | . | 20.6µM* | i | 16.4µM*
Clc1ccc(OCCCNCc2ccccc2)c(Br)c1 | 20.6µM* | ? | ? | 14.6µM* | i | 16.4µM*
COc1cccc2c1C(=O)c1c(O)c3c(c(O)c1C2=O)CC(O)(C(C)=O)CC3OC1CC(O)C(O)C(C)O1 (stereo unspecified) | ? | ? | 23.1µM* | 1.16µM* | ? | 0.82µM*
COc1ccc(NC(=O)CCN2CCN(c3ccc(F)cc3)CC2)cc1 | i | -0.7% | 0.0% | 23.1µM* | i | ?
Oc1ccc(/C=N/Nc2ccnc3cc(Cl)ccc23)c(O)c1 | i | -0.2% | -8.9% | ? | i | ?
Cc1cc(C)n2nc(SC(C)C(=O)N(C)c3ccccc3)nc2n1 (stereo unspecified) | i | 7.2% | -0.9% | -28.7% | i | 0.3%
CC1CCC2(CC1)NC(=O)N(CC(=O)Nc1cccc(S(=O)(=O)N(C)c3ccccc3)c1)C2=O (stereo unspecified) | i | -4.3% | -12.3% | 18.4µM* | i | 29.1µM*
CCN(CC)S(=O)(=O)c1ccc(C)c(NC(=S)NC2CCCCC2)c1 | i | -2.2% | -9.2% | ? | i | 14.6µM*
COc1ccc(C(C)=O)cc1COC(=O)c1ccc(C)c(S(=O)(=O)N2CCOCC2)c1 | . | 0.0% | -0.3% | ? | . | ?
O=C(NC(=S)Nc1ccccn1)c1ccco1 | i | -2.5% | -1.9% | 13µM* | i | ?
Cc1ccc2c(=O)n3c(nc2c1)C(CC(C)C)NC(=O)c1cccnc1-3 (stereo unspecified) | i | -1.5% | -1.8% | -4.0% | i | ?
O=c1oc(Nc2cccc(F)c2)nc2ccccc12 | ? | -9.8% | -6.4% | ? | i | ?
Cc1ccc(S(=O)(=O)N(C)c2ccc(C(=O)N3CCN(Cc4ccc5c(c4)OCO5)CC3)cc2)cc1 | 1.64µM* | ? | ? | ? | 11.6µM* | 20.6µM*
